According to PubChem BioAssay (NCI):
The panel holds about 83,000 compounds, 20% with a hit somewhere; the sample as a whole holds those more often.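 Percent growth is the endpoint: 0 to 100 indicates growth inhibition (40 means 60% inhibition), 0 means no net growth, and negative values indicate cell death.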 The source made the active and inactive calls. How the source made its calls: active means growth percent below 10; inactive means the rest.

How the values were obtained:
Experiment in all cases: NCI-60 one-dose screen, 48 h (100 = growth as untreated, 0 = no growth, -100 = all killed)
DU-145 prostate = test system: DU-145 prostate
K-562 leukemia = conditions: 10 µM unless noted
MALME-3M melanoma = test system: MALME-3M melanoma
MDA-MB-231 breast = test system: MDA-MB-231 breast
RXF 393 renal = test system: RXF 393 renal
SF-268 CNS = test system: SF-268 CNS
SF-295 CNS = test system: SF-295 CNS
SF-539 CNS = test system: SF-539 CNS
UACC-257 melanoma = test system: UACC-257 melanoma
M14 melanoma = test system: M14 melanoma

Measured: growth

COc1ccc(CCC2NCCc3c(Br)c4c(c(OC)c32)OCO4)cc1 (centres undefined)
active: K-562 leukemia 6.12% | RXF 393 renal; 10 µM unless noted -17.3% | SF-295 CNS; 10 µM unless noted 4.87% | SF-539 CNS; 10 µM unless noted -39.4% | M14 melanoma; 10 µM unless noted -30.7%
inactive: DU-145 prostate; 10 µM unless noted 33.8% | MALME-3M melanoma; 10 µM unless noted 23.4% | MDA-MB-231 breast; 10 µM unless noted 10.9% | SF-268 CNS; 10 µM unless noted 20.3% | UACC-257 melanoma; 10 µM unless noted 37.5%

OCCn1cc(-c2nc3ccc4[nH]ncc4c3c3c2CCCC3)cn1
active: RXF 393 renal; 10 µM unless noted -12.6%
inactive: DU-145 prostate; 10 µM unless noted 36.2% | K-562 leukemia 21.4% | MALME-3M melanoma; 10 µM unless noted 24.1% | MDA-MB-231 breast; 10 µM unless noted 54.9% | SF-268 CNS; 10 µM unless noted 64% | SF-295 CNS; 10 µM unless noted 60.9% | SF-539 CNS; 10 µM unless noted 36.2% | UACC-257 melanoma; 10 µM unless noted 58% | M14 melanoma; 10 µM unless noted 22.6%

C=CC[n+]1cccc2c3ccccc3ccc21
active: MALME-3M melanoma; 10 µM unless noted 2.38%
inactive: DU-145 prostate; 10 µM unless noted 58.4% | K-562 leukemia 27.8% | MDA-MB-231 breast; 10 µM unless noted 77.6% | RXF 393 renal; 10 µM unless noted 69.7% | SF-268 CNS; 10 µM unless noted 22.7% | SF-295 CNS; 10 µM unless noted 21.4% | SF-539 CNS; 10 µM unless noted 66.6% | UACC-257 melanoma; 10 µM unless noted 20.9% | M14 melanoma; 10 µM unless noted 65.9%

CC/C(=C(/c1ccc(O)cc1)c1ccc(OCCN(C)C(=O)COCCOCCNC(=O)Cc2ccc3c(c2)CN([C@@H]2CCC(=O)NC2=O)C3=O)cc1)c1ccccc1
inactive: DU-145 prostate; 1 µM 104% | DU-145 prostate; 10 µM 105% | MALME-3M melanoma; 1 µM 51.4% | RXF 393 renal; 1 µM 97.4% | RXF 393 renal; 10 µM 99.2% | SF-268 CNS; 1 µM 96.2% | SF-268 CNS; 10 µM 61.3% | SF-295 CNS; 1 µM 101% | SF-295 CNS; 10 µM 94.7% | SF-539 CNS; 1 µM 80.7% | SF-539 CNS; 10 µM 65.3% | UACC-257 melanoma; 1 µM 101% | UACC-257 melanoma; 10 µM 99.8% | M14 melanoma; 1 µM 92.8% | M14 melanoma; 10 µM 65.4%
active: MALME-3M melanoma; 10 µM 1.5% | MDA-MB-231 breast; 1 µM 9.31% | MDA-MB-231 breast; 10 µM -22.2%

CC1=C(C)C(=O)C(N2CCSCC2)=CC1=O
inactive: DU-145 prostate; 10 µM unless noted 107% | K-562 leukemia 107% | MALME-3M melanoma; 10 µM unless noted 91.3% | MDA-MB-231 breast; 10 µM unless noted 86% | RXF 393 renal; 10 µM unless noted 98.5% | SF-268 CNS; 10 µM unless noted 102% | SF-295 CNS; 10 µM unless noted 104% | SF-539 CNS; 10 µM unless noted 96.2% | UACC-257 melanoma; 10 µM unless noted 93.2% | M14 melanoma; 10 µM unless noted 95.4%

CC/C(=C(/c1ccc(O)cc1)c1ccc(OCCN(C)C(=O)CCOCCNC(=O)Cc2ccc3c(c2)CN([C@@H]2CCC(=O)NC2=O)C3=O)cc1)c1ccccc1
inactive: DU-145 prostate; 1 µM 109% | DU-145 prostate; 10 µM 101% | MALME-3M melanoma; 1 µM 42.7% | MALME-3M melanoma; 10 µM 13.3% | MDA-MB-231 breast; 1 µM 11% | RXF 393 renal; 1 µM 104% | RXF 393 renal; 10 µM 93.8% | SF-268 CNS; 1 µM 96.5% | SF-268 CNS; 10 µM 72.6% | SF-295 CNS; 1 µM 103% | SF-295 CNS; 10 µM 94.7% | SF-539 CNS; 1 µM 87.9% | SF-539 CNS; 10 µM 78.4% | UACC-257 melanoma; 1 µM 91% | UACC-257 melanoma; 10 µM 96.1% | M14 melanoma; 1 µM 92.2% | M14 melanoma; 10 µM 65%
active: MDA-MB-231 breast; 10 µM -5.68%

O=C(N/N=C/c1ccc(Br)o1)c1[nH]c2ccc(Br)cc2c1-c1ccccc1
inactive: UACC-257 melanoma; 10 µM unless noted 26.2%
active: DU-145 prostate; 10 µM unless noted -44.6% | K-562 leukemia 7.92% | MALME-3M melanoma; 10 µM unless noted 0.448% | MDA-MB-231 breast; 10 µM unless noted -73.4% | RXF 393 renal; 10 µM unless noted -43.2% | SF-268 CNS; 10 µM unless noted -12.2% | SF-295 CNS; 10 µM unless noted -25.8% | SF-539 CNS; 10 µM unless noted -99.5% | M14 melanoma; 10 µM unless noted 6.88%

CC(=O)C[n+]1cccc2c3ccccc3ccc21
inactive: DU-145 prostate; 10 µM unless noted 105% | K-562 leukemia 69% | MALME-3M melanoma; 10 µM unless noted 63.5% | MDA-MB-231 breast; 10 µM unless noted 85.7% | RXF 393 renal; 10 µM unless noted 46.3% | SF-268 CNS; 10 µM unless noted 66.5% | SF-295 CNS; 10 µM unless noted 93.9% | SF-539 CNS; 10 µM unless noted 89.6% | UACC-257 melanoma; 10 µM unless noted 48.8% | M14 melanoma; 10 µM unless noted 98.7%

Fc1ccc(F)c(CNc2nc(SCCN3CCOCC3)nc3c2cnn3CC(Cl)c2ccc(Br)cc2)c1 (centres undefined)
active: MALME-3M melanoma; 10 µM unless noted -30% | MDA-MB-231 breast; 10 µM unless noted 6.86% | RXF 393 renal; 10 µM unless noted -4.06% | SF-295 CNS; 10 µM unless noted 5.06% | UACC-257 melanoma; 10 µM unless noted 6.07%
inactive: DU-145 prostate; 10 µM unless noted 43.3% | K-562 leukemia 10.6% | SF-268 CNS; 10 µM unless noted 30.1% | SF-539 CNS; 10 µM unless noted 17.9% | M14 melanoma; 10 µM unless noted 18.1%

COc1ccc(-c2cc(-c3ccccc3)c(C#N)c(=O)[nH]2)cc1S(N)(=O)=O
active: MDA-MB-231 breast; 10 µM unless noted -18.1%
inactive: DU-145 prostate; 10 µM unless noted 103% | K-562 leukemia 109% | MALME-3M melanoma; 10 µM unless noted 97.9% | RXF 393 renal; 10 µM unless noted 100% | SF-268 CNS; 10 µM unless noted 101% | SF-295 CNS; 10 µM unless noted 108% | SF-539 CNS; 10 µM unless noted 96.3% | UACC-257 melanoma; 10 µM unless noted 98.9% | M14 melanoma; 10 µM unless noted 99.7%

CC/C(=C(/c1ccc(O)cc1)c1ccc(OCCN(C)C(=O)COCCOCCNC(=O)c2ccc3c(c2)CN([C@@H]2CCC(=O)NC2=O)C3=O)cc1)c1ccccc1
active: MDA-MB-231 breast; 10 µM 8.81%
inactive: DU-145 prostate; 1 µM 107% | DU-145 prostate; 10 µM 109% | MALME-3M melanoma; 1 µM 64.1% | MALME-3M melanoma; 10 µM 31.4% | MDA-MB-231 breast; 1 µM 25.5% | RXF 393 renal; 1 µM 98.3% | RXF 393 renal; 10 µM 99% | SF-268 CNS; 1 µM 88.3% | SF-268 CNS; 10 µM 83.7% | SF-295 CNS; 1 µM 102% | SF-295 CNS; 10 µM 94.8% | SF-539 CNS; 1 µM 92.1% | SF-539 CNS; 10 µM 91.1% | UACC-257 melanoma; 1 µM 96.2% | UACC-257 melanoma; 10 µM 95.5% | M14 melanoma; 1 µM 89.9% | M14 melanoma; 10 µM 92%
